# Assay results as given in article PMC4336329 (PLoS ONE, 2015).
# The campaign covered roughly 310,000 compounds. About 14,000 (4.5%) showed an effect of 50% or more. The effect is printed as a negative number. Only a selection was taken, and strong results are over-represented in it overall.
# Target: human ether-à-go-go-related gene (hERG) potassium channel (human, UniProt Q12809)
# Experiment: primary screen, population patch clamp on CHO cells stably expressing hERG; higher = less effect of the substance
# 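Also: peak tail current of the secondary pulse compared with the same well before compound.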
# Sequence of human ether-à-go-go-related gene (hERG) potassium channel (Q12809 whole entry, looked up): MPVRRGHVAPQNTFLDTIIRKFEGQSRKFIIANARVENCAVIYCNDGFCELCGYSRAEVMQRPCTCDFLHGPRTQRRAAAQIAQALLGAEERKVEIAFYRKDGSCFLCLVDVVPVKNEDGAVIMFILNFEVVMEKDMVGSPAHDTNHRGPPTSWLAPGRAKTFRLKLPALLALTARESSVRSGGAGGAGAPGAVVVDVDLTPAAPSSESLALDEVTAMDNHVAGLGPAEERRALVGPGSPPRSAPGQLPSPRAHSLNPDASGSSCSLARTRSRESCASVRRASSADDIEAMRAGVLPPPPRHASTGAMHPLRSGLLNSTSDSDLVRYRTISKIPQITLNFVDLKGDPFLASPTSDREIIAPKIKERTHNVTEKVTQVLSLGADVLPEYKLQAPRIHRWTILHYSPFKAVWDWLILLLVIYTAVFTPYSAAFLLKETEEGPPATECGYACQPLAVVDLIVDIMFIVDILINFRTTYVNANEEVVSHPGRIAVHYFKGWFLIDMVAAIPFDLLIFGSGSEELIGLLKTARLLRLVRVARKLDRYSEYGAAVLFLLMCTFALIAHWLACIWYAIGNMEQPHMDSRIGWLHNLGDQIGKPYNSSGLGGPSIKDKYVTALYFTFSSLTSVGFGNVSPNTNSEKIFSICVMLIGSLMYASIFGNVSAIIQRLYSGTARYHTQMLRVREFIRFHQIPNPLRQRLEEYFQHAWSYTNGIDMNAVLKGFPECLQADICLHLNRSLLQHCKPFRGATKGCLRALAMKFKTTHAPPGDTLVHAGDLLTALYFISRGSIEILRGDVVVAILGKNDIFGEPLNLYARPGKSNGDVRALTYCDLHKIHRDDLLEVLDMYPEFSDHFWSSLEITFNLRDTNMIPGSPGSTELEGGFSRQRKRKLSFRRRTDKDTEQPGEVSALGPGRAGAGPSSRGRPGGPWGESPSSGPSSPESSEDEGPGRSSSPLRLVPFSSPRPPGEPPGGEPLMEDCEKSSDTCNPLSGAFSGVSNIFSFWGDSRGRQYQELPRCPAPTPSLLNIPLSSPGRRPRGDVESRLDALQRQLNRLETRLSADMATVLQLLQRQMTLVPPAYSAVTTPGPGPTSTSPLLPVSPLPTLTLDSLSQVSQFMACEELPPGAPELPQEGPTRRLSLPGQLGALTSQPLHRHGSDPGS
row,SMILES,"hERG current change (%, negative = inhibition) at 10uM [%]"
1,O=C(O)c1ccn(CSc2cc(Cl)ccc2Cl)n1,5.46
2,COc1ccc(-c2nc(CS(=O)CC(=O)NC3CCCC3)c(C)o2)cc1 (stereo not shown),-16.4
3,CC(NC(=O)c1ccc(Cl)c(S(=O)(=O)N2CCCCCC2)c1)c1cccnc1 (stereo not shown),-52.3
4,COC(=O)[C@@H]1[C@H]2C[C@H]3c4[nH]c5ccccc5c4CCN3C[C@@H]2CC[C@@H]1O.Cl,-22
5,Cc1cc(N2CCN(C(=O)Nc3ccccc3C#N)CC2)c2ccccc2n1,-72.9
6,COc1cc2c(cc1OC)C1=C(C#N)CC/C(=N\S(=O)(=O)c3ccccc3)N1CC2,-33.1
7,Clc1ccc(Nc2ccc(-n3ccnc3)nn2)cc1Cl,-9.9
8,COc1ccc(C(=O)N2CCCC2)cc1,-2.88
9,CCOC(=O)C1(Cc2ccccc2C)CCCN(C(=O)CN2CCCCC2=O)C1 (stereo not shown),14.8
10,CCOC(=O)C1CCCN(C(=O)COc2ccccc2O)C1 (stereo not shown),-1.94
11,Cl.NC(=O)c1c(NC(=O)c2ccccc2)sc2c1CCN(Cc1ccccc1)C2,7.85
12,Cc1cc(C)c(C#N)c(SCc2ccccc2C)n1,17.7
13,CCN1CCCC1CNC(=O)c1cc2cc(F)ccc2[nH]1 (stereo not shown),-73.3
14,CCC(C)NC(=O)CCc1nnc2ccc(N3CCC(C)CC3)nn12 (stereo not shown),3.66
15,Cc1cc(C(=O)CSc2cccc[n+]2[O-])c(C)n1-c1ccc(OC(F)F)cc1,-61.9
16,Cc1oc(C(C)(C)C)cc1C(=O)N1CCN(c2ccc(C(F)(F)F)cn2)CC1,-5.33
17,COC(=O)C1=C(C(=O)c2ccccc2)C(c2cccs2)n2nnnc2N1 (stereo not shown),19.8
18,COc1ccccc1N(CC(=O)NCCSCc1ccco1)S(=O)(=O)c1ccccc1,-26.6
19,COc1ccc(CNc2nnnn2C)cc1,20.9
20,N#Cc1ccc(CSc2nnc(-c3c[nH]c4ccccc34)n2-c2ccccc2)cc1,5.38
21,O=C(Nc1cccnc1Cl)c1ccc(S(=O)(=O)N2CCCCCC2)cc1,-8.39
22,COCCCNc1nc2c(c(=O)[nH]c(=O)n2C)n1CC(O)COc1cccc(C)c1 (stereo not shown),-2.66
23,COc1cccc(C(=O)/C=C/c2ccc(N3CCCCC3)c([N+](=O)[O-])c2)c1,-3.01
24,Cc1ccc(C2CCN(C(=S)NC3CCCCC3)C2)cc1 (stereo not shown),-5.82

row,SMILES,"hERG current change (%, negative = inhibition) at 10uM [%]"
1,CCOn1c(=O)c(-c2ccc(Br)cc2)[n+]([O-])c2ccccc21,13.6
2,CCOC(=O)C1C(=O)Nc2nc(C)nn2C1c1ccccc1 (stereo not shown),14.4
3,COc1ccc(N(CC(=O)N2CCN(Cc3ccc4c(c3)OCO4)CC2)S(C)(=O)=O)cc1OC,9.47
4,O=C(c1ccc(CS(=O)c2cccc(Cl)c2)o1)N1CCOCC1 (stereo not shown),10.8
5,CC(C)(C)CC(C)(C)NCC(O)COCCOc1ccc(Br)cc1.Cl (stereo not shown),-32.8
6,O=C(c1cccc(F)c1F)N1CCCC1,24.7
7,Cc1ccc(-c2nc(N/N=C/c3ccncc3)c3ccccc3n2)cc1,3.06
8,Cc1onc(-c2ccccc2)c1-c1csc(N/N=C/c2ccccc2)n1,8.79
9,C=C(C)Cn1c(=O)c2c(nc3n2CCCN3CCc2ccccc2)n(C)c1=O,-73.3
10,Cc1ccc(S(=O)(=O)N(CC(=O)NCCSCc2ccco2)c2ccc(F)cc2)cc1,-28.3
11,CCn1cc(C(=O)O)c(=O)c2cc(F)c(N/N=C/c3ccccc3[N+](=O)[O-])cc21,-51.2
12,CC(C)Cn1c(N)c(C(=O)COC(=O)/C=C/c2cccs2)c(=O)n(C)c1=O,-49.9
13,CCOc1ccccc1Oc1coc2cc(OCC(=O)O)ccc2c1=O,24.3
14,Cc1c(C(=O)NCc2ccco2)oc2ccc(S(=O)(=O)N3CCC4(CC3)OCCO4)cc12,-19.7
15,Cc1ccccc1N1CCN(S(=O)(=O)c2ccccc2)CC1,0.732
16,Fc1cccc(Nc2nc(-c3ccncc3)nc3ccccc23)c1,15.4
17,CC(C)(C)c1ccc(C(=O)NNC(=S)NCC2CCCO2)cc1 (stereo not shown),14.4
18,CN1CCN(c2ccc(S(=O)(=O)N3CCCCC3)cc2NC(=O)/C=C/c2ccc(OC(F)F)cc2)CC1,-39.2
19,COc1ccc(-c2nn(-c3ccccc3)cc2CN(C)CCn2ccnc2C)c(F)c1,-57.6
20,O=S(=O)(c1ccccc1F)N1CCN(c2nc(-c3cccnc3)nc3ccccc23)CC1,-41.9
21,Cn1c(N)c(C(=O)COC(=O)CCOc2ccc(C(C)(C)C)cc2)c(=O)n(C)c1=O,-60.6
22,CN(Cc1ncc[nH]1)Cc1cn(-c2ccccc2)nc1-c1ccc2c(c1)OCO2,-60.1
23,CCN(CC)S(=O)(=O)c1ccc2c(c1)nc(CCC(=O)Nc1ccc3c(c1)OCO3)n2CC,-0.447
24,Cc1cc(-c2ccc(N3CCOCC3)cc2)nc2ccccc12.Cl,3.53

row,SMILES,"hERG current change (%, negative = inhibition) at 10uM [%]"
1,CCOC(=O)c1[nH]c2ccc(Br)cc2c1NC(=O)CCN1CCC(C)CC1,-69.1
2,O=C(NC(=S)Nc1ccc(S(=O)(=O)N2CCCCCC2)cc1)c1cccs1,-5.3
3,O=C(Nc1cccnc1)/C(N=Nc1cccnc1)=C(\O)c1ccccc1,-53
4,COc1ccccc1NC1=NC(C)(C)N=C(N)N1,23.2
5,COC(=O)c1ccc(CO/N=C2\CCCc3nonc32)cc1,-35.1
6,Cc1ccccc1CCNC(=O)C1CCC(=O)N(Cc2ccc(Cl)cc2)C1 (stereo not shown),-33.4
7,Cl.c1ccc(NNC2=NCCCCC2)cc1,8.92
8,CCCCn1c(C(C)NC(=O)CC)nc2ccccc21 (stereo not shown),-21.9
9,O=C(NC12CC3CC(CC(C3)C1)C2)C12CC3CC(C1)CC(n1cnc(Cl)n1)(C3)C2,2.42
10,COc1ccccc1OCCNC(=O)c1cc(F)c(F)cc1Cl,-2.68
11,CCOc1cc(S(=O)(=O)NCCCn2ccnc2)ccc1Cl,-64
12,CCCOc1ccc(/C(O)=C2/C(=O)C(=O)N(CCCOC)C2c2ccncc2)cc1 (stereo not shown),-53.1
13,Cc1ccc(NC(=O)c2ccco2)c(NC(=O)Cc2cccs2)c1,-2.72
14,O=C(CN1CCOCC1)Nc1ccc([N+](=O)[O-])cc1Br,-43.7
15,O=C(c1ccco1)N1CCCN(Cc2nc(Cc3ccccc3)no2)CC1,-25.8
16,Cc1c(C(=O)N/N=C/c2ccc(N(C)C)cc2)[nH]c2ccc(Cl)cc12,2.69
17,COc1ccc2nc(SC(C)C(=O)NC3(C#N)CCCCC3)[nH]c2c1 (stereo not shown),-20.1
18,Cc1c(Cl)c(C(=O)Nc2nc3ccccc3n2CCN2CCCCC2)nn1C,-68.1
19,CCN1CCN(c2ccc(S(=O)(=O)N3CCOCC3)cc2NC(=O)C(C)Oc2ccc(Cl)cc2)CC1 (stereo not shown),-70.9
20,Cc1ccccc1OCCN1CCC(Cc2ccccc2)CC1.O=C(O)C(=O)O,-58.5
21,O=C(Cc1cccs1)NNC(=O)c1ccc(F)cc1,3.91
22,CCCc1ccc(C(=O)O/N=C(\N)c2ccccn2)cc1,-0.642
23,O=C(Nc1ccccc1)c1ccncc1,1.31
24,C#CCN1C(=O)C(O)(CC(=O)/C=C/C=C/c2ccccc2)c2ccccc21 (stereo not shown),21.6

row,SMILES,"hERG current change (%, negative = inhibition) at 10uM [%]"
1,CS(=O)(=O)c1ccc(C(=O)NC2CCCCC2)cc1,12.1
2,Cc1ccc(C)c(S(=O)(=O)N2CCN(CC(=O)NC(=O)NCc3ccco3)CC2)c1,-24.5
3,Cc1ccc(Oc2nn[nH]n2)cc1,0.395
4,O=C(C1=C[C@@H](C2CCCCC2)C[C@@H](OCCCCO)O1)N1CCN(Cc2ccc3c(c2)OCO3)CC1,-45.1
5,Cc1c(N=Cc2c(O)n(CCc3ccccc3)c(=O)[nH]c2=O)c(=O)n(-c2ccccc2)n1C,-39.3
6,N#Cc1c(C(F)(F)F)cc(-c2ccc(Cl)c(Cl)c2)nc1SCCN1CCOCC1,6.62
7,COc1ccc(/C=C(/NC(=O)c2ccccc2)C(=O)N2CCCC2)cc1,2.89
8,O=C(CNc1cccc(S(=O)(=O)N2CCCC2)c1)Nc1cccc(Br)c1,-18.5
9,CC(NC(=O)COC(=O)c1cccs1)c1ccccc1 (stereo not shown),23
10,Cc1cc(C)n(-c2nc3ccccc3n3c(C)nnc23)n1,6.03
11,C/C(=N\OCC(=O)NCC(F)(F)F)c1cc2ccccc2o1,-1.58
12,CCN1CCCC1Cn1cnc2c([nH]c3ccc(C)cc32)c1=O (stereo not shown),-70
13,CC(C)Sc1nc2c(c(=O)[nH]c(=O)n2C)n1Cc1ccc(Cl)cc1,-13.3
14,COc1ccc2[nH]cc(C(=O)CN3CCN(C4CCCCC4)CC3)c2c1,-54.8
15,COn1c(-c2ccc(Cl)cc2)nc2ccc(Cl)cc21,-4.56
16,O=C(Nc1ccccc1N1CCN(C(=O)c2ccccc2)CC1)c1ccc2c(c1)OCO2,-60.7
17,O=C(O)c1cn(Cc2ccccc2)c2ccc(Cl)cc2c1=O,-76.3
18,CCN(CC(=O)Nc1c(F)cccc1F)C(=O)c1ccc2ccccc2n1,-19.6
19,CN(Cc1ccccc1)Cc1nc2c(c(=O)n(C)c(=O)n2C)n1Cc1ccc(Cl)cc1,-30.1
20,COc1ccc(C(=S)N2CCOCC2)cc1OC(=O)c1ccc([N+](=O)[O-])cc1[N+](=O)[O-],-52
21,CCOC(=O)C1=C(COc2ccccc2)NC(=O)NC1c1ccc2ccccc2c1 (stereo not shown),-12.3
22,CCOC(=O)c1c(NC(=O)c2ccccc2C(=O)O)sc2c1CCC2,-1.15
